Reference: PubChem BioAssay (NCI)
Where “and” joins values, the source holds several entries; their conditions need not be identical. Identical values can stand only once. About 83,000 compounds went through this panel and 20% of them were active in at least one assay; those are over-represented in the sample as a whole.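 Percent growth is the endpoint: 0 to 100 indicates growth inhibition (40 means 60% inhibition), 0 means no net growth, and negative values indicate cell death.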 A number with no mark means an inactive call. Calls of active or inactive are those of the source. How the source made its calls: active means growth percent below 10; inactive means the rest.

System: MDA-MB-468 breast
Experiment: NCI-60 one-dose screen, 48 h (100 = growth as untreated, 0 = no growth, -100 = all killed)
Details: 10 µM unless noted

| Structure (SMILES) | growth |
| --- | --- |
| CCCCCCCCN(CCCCCCCC)C(=O)CCl | 79.9% |
| CN1C(=O)N(C)C2(c3ccccc3)OC(=S)NC12c1ccccc1 (stereo not given) | 112% |
| COc1cc(-c2n/c(=C\c3c(O)[nH]c4cc(Cl)ccc34)cc3c2=Nc2ccccc2-3)cc(OC)c1OC | 73.7% |
| Cc1ccc2c(c1)C(=O)/C(=C/c1ncc([N+](=O)[O-])n1C)O2 | 52.4% |
| COC(=O)[C@@H](C)CNS(=O)(=O)N(c1cc(C(F)(F)F)cc(C(F)(F)F)c1)C1CCN(Cc2ccc(F)cc2)CC1 | 23.6% |
| Cc1cccc2c3c(sc12)C(c1ccc(F)cc1)C(C#N)=C(N)O3 (stereo not given) | 24.3% |
| Cc1noc(C)c1CSc1nc2ccccc2n1-c1ccccc1 | 108% |
| N#CC1=C(N)Oc2c(sc3c(Br)cccc23)C1c1ccc([N+](=O)[O-])cc1 (stereo not given) | 42.2% |
| COc1ccc2oc(=O)cc(-c3nc4ccc(N)cc4[nH]3)c2c1 | 83.9% |
| CCCCC1COc2cccc3c2N1C=C/C3=C\C(=O)N(C)c1ccccc1 (stereo not given) | 18.8% |
| COc1ccc(/C=c2/c(=O)[nH]c3nc4sc(C)c(C)c4c(=O)n23)cc1 | 83.1% |
| Cc1cc(NCc2cc(Nc3ccnc4cc(Cl)ccc34)ccc2F)nc(Cl)n1 | -3.4% (active) |
| CCCOc1nc(SCCC)nc2c1cnn2-c1ccccc1 | 106% |
| CS(=O)(=O)OCC(COS(C)(=O)=O)C(c1ccccc1)c1ccccc1 | 102% |
| O=S(O)c1cc(Cl)cc(Cl)c1OCc1ccccc1 | 84% |
| COc1cccc2c1C(=O)c1c(O)c3c(c(O)c1C2=O)C[C@@](O)(C(=O)CO)C[C@@H]3OC1C[C@H](N)[C@H](O)[C@H](C)O1 (stereo not given in full) | -68.8% (active) |
| O=C(Cn1c2ccccc2c2ccncc21)N/N=C/c1c[nH]c2ccccc12 | 43.4% |
| CN(c1ccc(F)cc1)S(=O)(=O)c1ccc(-c2cnc(C3CC3)o2)cc1 | -8.39% (active) |
| CN(C)CCOC(=O)Nc1ccc(Cl)cc1 | 104% |
| COc1ccc(/C=C2/SC(=S)NC2=O)c(OC)c1OC | 65.4% |

| Structure (SMILES) | growth |
| --- | --- |
| O=C(Nc1nc2cccc(-c3ccc(CN4CCS(=O)(=O)CC4)cc3)n2n1)C1CC1 | 41.5% |
| CC(=O)Nc1nc(C)c(-c2csc(Nc3ccccc3)n2)s1 | 4.66% (active) |
| C=C1c2c(C)nn(-c3ccc(C#CCOC4OC(CO)C(O)C(O)C4O)cc3)c2N(C)C23C[C@H]1C1(C)c4c(C)nn(-c5ccc(C#CCOC6OC(CO)C(O)C(O)C6O)cc5)c4N(C)C(C)(C[C@H]12)C3 (stereo not given in full) | -16.4% (active) |
| Cc1cc(=O)[nH]c(O)c1C#N | 97.5% and 95.9% and 111% |
| COc1ccc(S(=O)(=O)NCCCNc2nccc(-c3cn(C(C)(C)C)nc3-c3ccc(Cl)c(OC)c3)n2)cc1 | 76.8% |
| Cc1c(C(=O)O[C@H]2[C@@H]3[C@H](C)CC[C@H]3[C@]3(C)O[C@@]2(C2CCCCC2)C[C@H]3OC(=O)CO)ccc2ccccc12 | 22.5% |
| Brc1ccc(-c2nc3ccccc3s2)cc1 | 93% |
| Cc1cc[n+](CCCC[n+]2ccc(C)cc2)cc1 | 99% |
| COc1nc2c(cc1S(=O)(=O)c1ccccc1)CCc1c-2cnn1-c1ccccc1Cl | 40.4% |
| N=c1nc(N)ncn1-c1ccccc1 | 113% |
| CC(=O)Nc1cccc(C2=CC(c3ccc(C)cc3)n3ncnc3N2)c1 (stereo not given) | 92.7% |
| Nc1cccc2cccc([N+](=O)[O-])c12 | 109% |
| Cc1ccc(NS(=O)(=O)c2ccc(-c3cnc(C4CC4)o3)cc2)cc1C | -25.6% (active) |
| C/C(Cc1ccc(Cl)cc1)=C(\c1ccc(OCCN2CCCCCC2)cc1)c1ccc(OC(=O)c2ccccc2)cc1 | 48.1% |
| O=C1OCC2=C1C(c1ccncc1)c1cc3c(cc1N2CCO)OCO3 (stereo not given) | 96.3% |
| Cc1cc(C)c(C#N)c(Sc2nc(C)c([N+](=O)[O-])c(C)c2C#N)n1 | 46% |
| FCc1nc2nc(Cl)c(Cl)nc2[nH]1 | 93.2% |
| CCCCCc1c(C)[nH]c(/C=C2\N=C(c3ccc[nH]3)C=C2Oc2ccc(Cl)cc2)c1C | -16.4% [100 µM] (active) |
| COc1ccc(-n2c(-c3ccccc3)c(-c3ccccc3)c3c(SCC(=O)N/N=C/c4ccc(Cl)cc4)ncnc32)cc1 | 77.6% |
| O=C(CSc1nccc(Nc2ccc(S(=O)(=O)Nc3nccs3)cc2)n1)c1ccc(F)cc1 | 98.6% |
